Results filed as inconclusive are left out. Entries that show only a call come without a potency. The source made the active and inactive calls. The call rests on the fitted dose curve; in most records, active means well fitted cell-killing curve with a large enough effect; inconclusive means small, poorly fitted or top-dose-only effect, or effect the other way; inactive means no such curve, though single readings can be large or run the other way.
Potency means the concentration at half of the fitted maximal effect.

The test is described as follows: Viability qHTS for spleen associated tyrosine kinase inhibitor (SYKi) naive MV4-11 cells (AID 1963823). Further: nearly all actives have a fitted effect of over 40% in size. Conditions: MV4-11 AML viability, CellTiter-Glo luminescence, 72 h; series mostly up to 45 µM. The method in brief:
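CellTiter-Glo luminescence, 10 min room-temperature incubation, gave viability. Cells: naive MV4-11 (500/well), treated 72 hr at 37 C, 5% CO2.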
(In general: In qHTS, concentration-response curves come from the screen itself.)
For `C=C1C(OC(C)=O)CCC2(C)CCC(C(C)(C)O)CC12` (centres undefined), the Potency entry is “inactive”. `CC1(C)CC[C@]2(C(=O)O)[C@H](O)C[C@]3(C)C(=CCC4[C@@]5(C)CC[C@H](O[C@@H]6O[C@H](CO[C@@H]7OC[C@H](O)[C@H](O)[C@H]7O[C@@H]7OC[C@H](O)[C@H](O)[C@H]7O)[C@@H](O)[C@H](O)[C@H]6O)C(C)(C)C5CC[C@]43C)[C@@H]2C1` (some centres undefined): the viability (% of control) was 57.5% [at 9.25 µM] (inactive).

As to `C=C1C[C@]23C[C@H]1CC[C@H]2[C@]1(C)CC[C@H](O)[C@@](C)(C(=O)O)[C@H]1[C@@H]3C(=O)O`, the Potency result is “inactive”. In the case of `COc1cc(Nc2ccc([N+](=O)[O-])cc2C(=O)O)cc2ccccc12`, the Potency result is “inactive”.

As for `C[C@H](NC(=O)CCc1nc2ccccc2c(=O)[nH]1)c1ccccc1`, the Potency result is “inactive”. Consider `Cc1ccc(NC(=O)N2CCN(c3nc(N)nc4sc(-c5cccnc5)nc34)CC2)cc1`, for which the Potency was 13 nM (active). For `CC(=O)OC[C@]12[C@H](OC(C)=O)[C@H](OC(=O)c3ccccc3)[C@@H]3[C@@H](OC(C)=O)[C@]1(OC3(C)C)[C@H](C)C[C@H](OC(C)=O)[C@@H]2OC(=O)c1ccccc1`, the Potency entry was “inactive”. With `C[C@@H]1C[C@H]2OC(=O)[C@@]3(C)CCC[C@](C)(C23)[C@@]1(O)CCC1=CC(=O)OC1O` (some centres undefined), the Potency entry is “inactive”.

In the case of `CC1(C)C[C@H](O)C[C@@]2(C)OC(=O)C=C12`, the Potency result was “inactive”.

For the origin of these results see PubChem BioAssay (NCATS).
